From ChEMBL document CHEMBL2218924, “A broad activity screen in support of a chemogenomic map for kinase signalling research and drug discovery” (Biochem J, 2013)

Experiments:
[1] = biological target: MAP kinase-activated protein kinase 2 (Homo sapiens) (UniProt P49137); settings: at 10 µM
[2] = biological target: MAP kinase-activated protein kinase 3 (Homo sapiens) (UniProt Q16644); settings: at 10 µM
[3] = biological target: Serine/threonine-protein kinase MARK1 (Homo sapiens) (UniProt Q9P0L2); settings: at 1 µM
[4] = biological target: Serine/threonine-protein kinase MARK1 (Homo sapiens) (UniProt Q9P0L2); settings: at 10 µM
[5] = biological target: Dual specificity mitogen-activated protein kinase kinase 1 (Homo sapiens) (UniProt Q02750); settings: at 1 µM
[6] = biological target: Dual specificity mitogen-activated protein kinase kinase 1 (Homo sapiens) (UniProt Q02750); settings: at 10 µM
[7] = biological target: Maternal embryonic leucine zipper kinase (Homo sapiens) (UniProt Q14680); settings: at 1 µM
[8] = biological target: Maternal embryonic leucine zipper kinase (Homo sapiens) (UniProt Q14680); settings: at 10 µM
[9] = biological target: Misshapen-like kinase 1 (Homo sapiens) (UniProt Q8N4C8); settings: at 1 µM
[10] = biological target: Misshapen-like kinase 1 (Homo sapiens) (UniProt Q8N4C8); settings: at 10 µM
[11] = biological target: T1, Dual specificity mitogen-activated protein kinase kinase 6 (Homo sapiens) (UniProt P52564); settings: at 1 µM
T1 sequence (whole entry): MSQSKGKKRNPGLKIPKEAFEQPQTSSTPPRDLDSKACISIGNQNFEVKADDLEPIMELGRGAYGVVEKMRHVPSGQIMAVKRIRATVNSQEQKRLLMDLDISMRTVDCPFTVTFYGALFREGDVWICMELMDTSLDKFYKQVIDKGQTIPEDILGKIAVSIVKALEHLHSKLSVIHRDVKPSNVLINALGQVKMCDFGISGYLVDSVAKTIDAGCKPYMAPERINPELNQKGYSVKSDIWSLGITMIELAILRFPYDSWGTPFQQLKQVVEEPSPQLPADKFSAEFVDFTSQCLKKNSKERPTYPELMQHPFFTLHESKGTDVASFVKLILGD

[12] = biological target: T1, Dual specificity mitogen-activated protein kinase kinase 6 (Homo sapiens); settings: at 10 µM
[13] = biological target: T2, Dual specificity mitogen-activated protein kinase kinase 7 (Homo sapiens) (UniProt O14733); settings: at 1 µM
T2 sequence (whole entry): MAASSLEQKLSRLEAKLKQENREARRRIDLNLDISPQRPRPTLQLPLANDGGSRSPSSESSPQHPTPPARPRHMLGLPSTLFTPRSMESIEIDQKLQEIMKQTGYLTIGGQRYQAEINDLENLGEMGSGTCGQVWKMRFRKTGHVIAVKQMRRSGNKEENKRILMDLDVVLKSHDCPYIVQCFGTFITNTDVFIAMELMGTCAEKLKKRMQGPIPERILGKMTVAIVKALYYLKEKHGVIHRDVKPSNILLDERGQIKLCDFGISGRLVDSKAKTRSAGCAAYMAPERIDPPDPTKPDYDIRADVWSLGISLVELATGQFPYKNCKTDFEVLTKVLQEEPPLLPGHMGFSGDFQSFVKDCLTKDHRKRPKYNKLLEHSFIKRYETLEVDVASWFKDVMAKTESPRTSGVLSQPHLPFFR

[14] = biological target: T2, Dual specificity mitogen-activated protein kinase kinase 7 (Homo sapiens); settings: at 10 µM
[15] = biological target: Myosin light chain kinase, smooth muscle (Homo sapiens) (UniProt Q15746); settings: at 1 µM
[16] = biological target: Myosin light chain kinase, smooth muscle (Homo sapiens) (UniProt Q15746); settings: at 10 µM
[17] = biological target: Mitogen-activated protein kinase kinase kinase 9 (Homo sapiens) (UniProt P80192); settings: at 1 µM
[18] = biological target: Mitogen-activated protein kinase kinase kinase 9 (Homo sapiens) (UniProt P80192); settings: at 10 µM
[19] = biological target: Serine/threonine-protein kinase MRCK alpha (Homo sapiens) (UniProt Q5VT25); settings: at 1 µM
[20] = biological target: Serine/threonine-protein kinase MRCK alpha (Homo sapiens) (UniProt Q5VT25); settings: at 10 µM

MAP kinase-activated protein kinase 3 (Homo sapiens), sequence (Q16644 whole entry, looked up): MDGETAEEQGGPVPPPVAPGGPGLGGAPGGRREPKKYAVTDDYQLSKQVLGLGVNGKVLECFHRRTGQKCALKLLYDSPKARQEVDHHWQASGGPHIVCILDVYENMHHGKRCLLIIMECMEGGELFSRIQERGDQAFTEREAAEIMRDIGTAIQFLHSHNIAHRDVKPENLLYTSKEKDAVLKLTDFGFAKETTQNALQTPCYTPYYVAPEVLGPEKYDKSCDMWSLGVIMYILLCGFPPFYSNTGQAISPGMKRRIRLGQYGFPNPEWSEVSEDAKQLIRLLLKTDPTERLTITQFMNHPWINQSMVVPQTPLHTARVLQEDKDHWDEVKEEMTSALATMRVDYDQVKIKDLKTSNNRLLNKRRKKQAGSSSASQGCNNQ
Serine/threonine-protein kinase MRCK alpha (Homo sapiens), sequence (Q5VT25 whole entry): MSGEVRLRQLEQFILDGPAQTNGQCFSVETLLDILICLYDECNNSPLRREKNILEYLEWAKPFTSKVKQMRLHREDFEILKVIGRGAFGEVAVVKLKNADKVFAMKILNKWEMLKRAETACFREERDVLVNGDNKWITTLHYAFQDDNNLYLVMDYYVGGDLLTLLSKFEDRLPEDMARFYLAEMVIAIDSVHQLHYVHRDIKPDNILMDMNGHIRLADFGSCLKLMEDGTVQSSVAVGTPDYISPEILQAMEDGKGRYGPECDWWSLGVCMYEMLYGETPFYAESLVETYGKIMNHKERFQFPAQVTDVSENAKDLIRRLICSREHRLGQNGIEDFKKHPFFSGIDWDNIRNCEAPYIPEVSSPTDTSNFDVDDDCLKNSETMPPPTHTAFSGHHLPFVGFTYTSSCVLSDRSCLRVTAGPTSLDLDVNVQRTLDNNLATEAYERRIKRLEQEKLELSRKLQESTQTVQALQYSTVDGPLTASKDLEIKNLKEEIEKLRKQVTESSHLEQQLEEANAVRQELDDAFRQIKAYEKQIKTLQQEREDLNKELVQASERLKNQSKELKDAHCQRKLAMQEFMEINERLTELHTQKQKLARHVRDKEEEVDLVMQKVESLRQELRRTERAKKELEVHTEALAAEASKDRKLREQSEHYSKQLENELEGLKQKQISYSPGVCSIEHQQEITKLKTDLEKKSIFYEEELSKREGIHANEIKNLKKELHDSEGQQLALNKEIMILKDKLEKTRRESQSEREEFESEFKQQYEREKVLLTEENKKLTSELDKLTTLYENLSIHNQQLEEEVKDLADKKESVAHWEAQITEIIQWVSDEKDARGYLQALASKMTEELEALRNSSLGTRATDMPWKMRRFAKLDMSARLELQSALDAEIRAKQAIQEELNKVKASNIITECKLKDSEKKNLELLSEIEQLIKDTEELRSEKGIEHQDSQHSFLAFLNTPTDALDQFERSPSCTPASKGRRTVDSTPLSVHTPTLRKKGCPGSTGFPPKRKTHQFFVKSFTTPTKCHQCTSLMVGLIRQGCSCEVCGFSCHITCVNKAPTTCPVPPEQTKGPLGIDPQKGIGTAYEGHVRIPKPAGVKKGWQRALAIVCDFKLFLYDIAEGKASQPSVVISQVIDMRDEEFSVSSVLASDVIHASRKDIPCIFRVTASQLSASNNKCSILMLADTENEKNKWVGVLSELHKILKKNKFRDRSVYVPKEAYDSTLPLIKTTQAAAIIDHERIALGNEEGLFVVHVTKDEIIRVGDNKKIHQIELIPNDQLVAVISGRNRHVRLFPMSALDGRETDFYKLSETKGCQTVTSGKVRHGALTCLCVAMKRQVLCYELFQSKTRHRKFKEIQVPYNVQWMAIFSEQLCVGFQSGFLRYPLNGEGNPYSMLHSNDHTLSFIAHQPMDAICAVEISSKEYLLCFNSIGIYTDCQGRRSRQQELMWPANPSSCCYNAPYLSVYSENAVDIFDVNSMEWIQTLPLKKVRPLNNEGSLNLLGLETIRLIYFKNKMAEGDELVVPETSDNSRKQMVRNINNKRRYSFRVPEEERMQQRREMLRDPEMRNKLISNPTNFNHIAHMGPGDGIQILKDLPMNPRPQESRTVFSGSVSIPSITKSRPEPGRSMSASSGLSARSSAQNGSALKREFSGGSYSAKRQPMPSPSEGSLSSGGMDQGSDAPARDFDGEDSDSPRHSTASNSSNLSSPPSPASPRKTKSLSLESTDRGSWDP
Misshapen-like kinase 1 (Homo sapiens), sequence (Q8N4C8 whole entry, looked up): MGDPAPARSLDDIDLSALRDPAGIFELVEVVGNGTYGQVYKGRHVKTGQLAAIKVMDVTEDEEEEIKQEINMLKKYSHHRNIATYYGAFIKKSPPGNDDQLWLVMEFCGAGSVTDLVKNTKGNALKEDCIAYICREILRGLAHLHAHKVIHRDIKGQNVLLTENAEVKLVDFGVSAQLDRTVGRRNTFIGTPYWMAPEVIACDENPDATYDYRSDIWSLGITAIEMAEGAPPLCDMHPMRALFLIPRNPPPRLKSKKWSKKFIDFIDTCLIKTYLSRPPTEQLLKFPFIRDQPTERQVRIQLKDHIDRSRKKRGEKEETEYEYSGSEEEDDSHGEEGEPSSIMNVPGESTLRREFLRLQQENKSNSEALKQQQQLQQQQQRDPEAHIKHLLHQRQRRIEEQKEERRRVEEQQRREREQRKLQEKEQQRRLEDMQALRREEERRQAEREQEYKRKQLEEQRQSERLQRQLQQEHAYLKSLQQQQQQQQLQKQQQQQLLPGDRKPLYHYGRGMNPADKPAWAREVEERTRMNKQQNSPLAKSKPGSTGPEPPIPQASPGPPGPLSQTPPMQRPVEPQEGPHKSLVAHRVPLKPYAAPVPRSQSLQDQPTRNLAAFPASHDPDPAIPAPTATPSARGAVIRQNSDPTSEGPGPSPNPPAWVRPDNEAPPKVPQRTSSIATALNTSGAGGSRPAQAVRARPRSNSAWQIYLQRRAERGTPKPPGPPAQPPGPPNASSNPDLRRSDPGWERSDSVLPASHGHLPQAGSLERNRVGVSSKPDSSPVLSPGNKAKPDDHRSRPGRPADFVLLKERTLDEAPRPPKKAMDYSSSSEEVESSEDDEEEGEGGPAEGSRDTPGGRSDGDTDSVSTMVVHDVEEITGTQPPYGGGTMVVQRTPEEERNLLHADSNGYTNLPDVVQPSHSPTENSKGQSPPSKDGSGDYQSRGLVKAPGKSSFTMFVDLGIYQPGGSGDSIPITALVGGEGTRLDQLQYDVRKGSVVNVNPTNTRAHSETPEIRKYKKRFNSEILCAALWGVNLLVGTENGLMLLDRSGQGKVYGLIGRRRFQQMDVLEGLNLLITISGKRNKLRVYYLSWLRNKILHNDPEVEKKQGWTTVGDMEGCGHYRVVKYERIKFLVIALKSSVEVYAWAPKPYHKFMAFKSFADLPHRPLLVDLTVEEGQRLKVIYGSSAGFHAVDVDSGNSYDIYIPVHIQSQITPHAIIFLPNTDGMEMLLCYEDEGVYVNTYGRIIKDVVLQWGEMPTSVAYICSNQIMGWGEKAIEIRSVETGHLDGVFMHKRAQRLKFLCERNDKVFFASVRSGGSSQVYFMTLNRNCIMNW
Dual specificity mitogen-activated protein kinase kinase 1 (Homo sapiens), sequence (Q02750 whole entry): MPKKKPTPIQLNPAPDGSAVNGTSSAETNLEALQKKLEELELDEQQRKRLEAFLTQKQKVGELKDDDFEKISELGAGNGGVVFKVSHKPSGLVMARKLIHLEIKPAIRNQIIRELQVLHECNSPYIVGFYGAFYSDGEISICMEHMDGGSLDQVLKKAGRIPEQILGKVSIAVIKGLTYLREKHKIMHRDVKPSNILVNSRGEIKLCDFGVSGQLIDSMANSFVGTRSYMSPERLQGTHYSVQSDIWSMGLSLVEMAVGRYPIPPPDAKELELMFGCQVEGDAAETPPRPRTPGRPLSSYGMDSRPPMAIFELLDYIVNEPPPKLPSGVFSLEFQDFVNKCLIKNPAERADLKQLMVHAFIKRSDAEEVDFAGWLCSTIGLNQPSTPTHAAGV
Mitogen-activated protein kinase kinase kinase 9 (Homo sapiens), sequence (P80192 whole entry, looked up): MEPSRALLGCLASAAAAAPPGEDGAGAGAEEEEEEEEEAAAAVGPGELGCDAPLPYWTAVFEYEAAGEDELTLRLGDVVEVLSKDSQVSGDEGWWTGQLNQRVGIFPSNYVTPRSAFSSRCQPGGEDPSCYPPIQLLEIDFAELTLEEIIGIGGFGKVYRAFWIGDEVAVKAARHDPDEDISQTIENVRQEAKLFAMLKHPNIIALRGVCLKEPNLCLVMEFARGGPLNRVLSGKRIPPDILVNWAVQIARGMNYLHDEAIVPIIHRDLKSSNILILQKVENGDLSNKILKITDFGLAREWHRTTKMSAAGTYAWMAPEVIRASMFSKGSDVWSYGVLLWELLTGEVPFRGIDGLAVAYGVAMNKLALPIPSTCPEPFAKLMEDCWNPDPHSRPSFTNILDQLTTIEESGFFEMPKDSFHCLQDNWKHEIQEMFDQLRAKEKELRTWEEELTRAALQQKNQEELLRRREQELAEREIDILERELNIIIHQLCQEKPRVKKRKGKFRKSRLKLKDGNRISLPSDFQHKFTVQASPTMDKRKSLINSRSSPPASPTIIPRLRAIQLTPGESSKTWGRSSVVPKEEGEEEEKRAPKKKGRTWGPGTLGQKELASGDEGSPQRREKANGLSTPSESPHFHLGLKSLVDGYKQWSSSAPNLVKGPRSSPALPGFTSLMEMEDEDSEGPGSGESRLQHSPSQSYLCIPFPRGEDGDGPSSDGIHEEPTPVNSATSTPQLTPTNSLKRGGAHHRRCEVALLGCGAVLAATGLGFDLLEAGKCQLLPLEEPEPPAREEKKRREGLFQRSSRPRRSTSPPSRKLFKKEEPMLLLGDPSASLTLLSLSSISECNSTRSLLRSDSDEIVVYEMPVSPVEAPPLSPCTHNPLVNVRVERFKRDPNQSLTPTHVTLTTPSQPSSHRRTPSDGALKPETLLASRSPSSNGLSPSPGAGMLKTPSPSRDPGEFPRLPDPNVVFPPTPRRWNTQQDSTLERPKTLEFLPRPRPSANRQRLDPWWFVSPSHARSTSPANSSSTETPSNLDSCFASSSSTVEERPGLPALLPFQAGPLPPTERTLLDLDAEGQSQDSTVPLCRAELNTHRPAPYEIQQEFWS

SMILES | residual activity [1] [%] | residual activity [2] [%] | residual activity [3] [%] | residual activity [4] [%] | residual activity [5] [%] | residual activity [6] [%] | residual activity [7] [%] | residual activity [8] [%] | residual activity [9] [%] | residual activity [10] [%] | residual activity [11] [%] | residual activity [12] [%] | residual activity [13] [%] | residual activity [14] [%] | residual activity [15] [%] | residual activity [16] [%] | residual activity [17] [%] | residual activity [18] [%] | residual activity [19] [%] | residual activity [20] [%]
Nc1n[nH]c2nnc(-c3c(-c4ccccc4)nn4ccccc34)cc12 | 94 | 93 | 83 | 78 | 89 | 38 | 91 | 97 | 89 | 39 | 104 | 65 | 88 | 70 | 113 | 74 | 86 | 31 | 111 | 98
Cc1nc(-c2ccccc2)c(-c2ccncc2)o1 | 110 | 101 | 97 | 89 | 105 | 106 | 104 | 89 | 118 | 88 | 99 | 37 | 100 | 103 | 106 | 88 | 106 | 102 | 114 | 129
COc1ccc(CNc2nc(N(CCO)CCO)nc3c2ncn3C(C)C)cc1 | 81 | 98 | 85 | 72 | 103 | 120 | 77 | 38 | 103 | 92 | 102 | 100 | 86 | 95 | 108 | 68 | 82 | 41 | 108 | 89
O=C1Nc2ccccc2/C1=C1/Nc2ccccc2/C1=N\OCCC(O)CO (stereo unspecified) | 61 | 80 | 40 | 8 | 26 | 21 | 7 | 5 | 44 | 17 | 51 | 7 | 54 | 5 | 26 | 20 | 2 | 2 | 111 | 107
O=C(Nc1cccc(Nc2nccc(Nc3cccc(C(F)(F)F)c3)n2)c1)C1CC1 | 100 | 107 | 93 | 50 | 106 | 77 | 61 | 63 | 87 | 59 | 76 | 51 | 85 | 87 | 54 | 66 | 82 | 29 | 117 | 130
CC[n+]1c(/C=C/N(C)c2ccccc2)n(-c2ccccc2)c2ccc(-c3nc4ccccc4s3)cc21 | 63 | 86 | 108 | 111 | 138 | 95 | 91 | 46 | 102 | 84 | 80 | 133 | 108 | 107 | 80 | 34 | 105 | 103 | 99 | 122
Oc1ccc(Nc2nc(-c3ccc(Cl)cc3)cs2)cc1 | 71 | 116 | 104 | 93 | 106 | 112 | 114 | 100 | 104 | 83 | 82 | 52 | 91 | 93 | 118 | 56 | 92 | 36 | 118 | 135
CCN(CC)CCCCN1c2ccccc2Oc2ccc(Cl)cc21 | 133 | 146 | 106 | 106 | 117 | 115 | 96 | 105 | 107 | 95 | 99 | 119 | 120 | 118 | 79 | 102 | 93 | 102 | 133 | 119
CCC(=O)Nc1ccc2ncnc(Nc3cccc(Br)c3)c2c1 | 95 | 88 | 84 | 90 | 93 | 92 | 90 | 96 | 83 | 82 | 77 | 108 | 94 | 89 | 68 | 82 | 89 | 78 | 109 | 101
CCN(CC)C(=O)c1ccc(Nc2nc(OCC3CCCCC3)c3nc[nH]c3n2)cc1 | 39 | 69 | 60 | 17 | 48 | 48 | 40 | 3 | 94 | 63 | 75 | 41 | 56 | 16 |  |  | 2 | 1 | 99 | 73
O=C1Nc2ccc(Br)cc2/C1=C\c1cc2c([nH]1)CCCC2 | 106 | 101 | 72 | 59 |  |  | 78 |  |  |  | 76 | 84 |  |  | 83 | 84 | 63 | 49 | 108 | 110
CO[C@H]1C[C@@H]2CC[C@@H](C)[C@@](O)(O2)C(=O)C(=O)N2CCCC[C@H]2C(=O)O[C@H]([C@H](C)C[C@@H]2CC[C@@H](O)[C@H](OC)C2)CC(=O)[C@H](C)/C=C(\C)[C@@H](O)[C@@H](OC)C(=O)[C@H](C)C[C@H](C)/C=C/C=C/C=C/1C | 115 | 133 | 78 | 71 | 132 | 97 | 88 | 97 | 81 | 74 | 93 | 82 | 102 | 102 | 75 | 101 | 91 | 106 | 118 | 146
O=C(O)c1ccc2c3c1cccc3c(=O)n1c3ccccc3nc21 | 95 | 106 | 81 | 35 | 94 | 97 | 91 | 53 |  | 5 | 92 | 64 | 87 | 46 | 88 | 35 | 33 | 5 | 107 | 115
O=Nc1c(-c2c(O)[nH]c3ccccc23)[nH]c2ccccc12 | 76 | 88 | 37 | 5 | 64 | 55 |  | 7 | 54 | 10 | 63 | 40 | 52 | 7 | 46 | 13 | 6 | 1 | 142 | 135
Cn1cc(/C=C2\C(=O)Nc3ccc(S(N)(=O)=O)cc32)c2ccccc21 | 71 | 88 | 23 | 7 | 42 | 19 | 42 | 51 | 56 | 61 | 69 | 85 | 89 | 59 | 63 | 82 | 6 | 3 | 103 | 89
O=C1NC(=O)/C(=C\c2ccc3nccnc3c2)S1 | 85 | 91 | 86 | 71 | 108 | 84 | 64 | 31 | 89 | 61 | 95 | 85 | 96 | 88 | 81 | 62 | 80 | 53 | 106 | 93
Cn1nc2c3c(cccc31)C(=O)c1ccccc1-2 | 73 | 66 | 76 | 62 | 95 | 91 | 67 | 59 | 93 | 80 |  | 70 | 84 | 53 | 65 | 49 | 74 | 28 | 108 | 99
C[C@@H](N)[C@H]1CC[C@H](C(=O)Nc2ccncc2)CC1 | 82 | 85 | 95 |  | 104 | 106 | 105 | 87 | 99 | 108 | 101 | 99 | 107 | 121 |  |  | 105 | 101 | 98 | 84
O=[N+]([O-])c1ccc(-c2nc(-c3ccc(F)cc3)c(-c3ccncc3)[nH]2)cc1 | 102 | 104 | 91 | 90 | 109 | 127 | 97 | 87 | 74 | 63 | 50 | 4 | 101 | 98 | 100 | 86 |  | 83 | 126 | 98
N#CC(C#N)=C(N)/C(C#N)=C/c1ccc(O)cc1 | 87 |  | 89 | 75 |  |  | 70 | 78 | 89 | 88 | 91 | 99 | 94 |  | 68 | 85 | 99 | 97 | 90 | 76
Cc1ccc(NC2=CC(=O)c3sc(C)nc3C2=O)cc1 | 87 | 61 | 87 | 80 | 99 | 116 | 95 | 85 | 106 | 94 |  | 104 | 74 | 101 | 101 | 82 | 98 | 90 | 95 | 91
CCOc1cc2ncnc(Nc3cccc(Br)c3)c2cc1OCC | 72 | 82 | 82 | 69 | 117 | 50 | 91 | 62 | 88 | 50 | 81 | 44 | 91 | 72 | 69 | 41 | 72 | 26 | 88 | 99
CO[C@@H]1[C@H](N(C)C(=O)c2ccccc2)C[C@H]2O[C@]1(C)n1c3ccccc3c3c4c(c5c6ccccc6n2c5c31)C(=O)NC4 | 47 | 37 | 1 | 0 | 74 | 56 | 5 | 2 | 52 | 18 | 52 | 58 | 111 | 135 | 13 | 10 | 1 | 1 | 93 | 102
Cc1cc2ncc(-c3ccccc3)nc2cc1C | 93 | 93 | 84 | 90 |  | 90 | 72 | 77 | 94 | 82 | 86 | 106 | 76 | 93 | 77 | 96 | 92 | 102 |  | 81
COc1ccc(OC)c2c(=S)c3ccccc3[nH]c12 |  | 89 | 87 | 74 | 114 | 110 | 102 | 84 | 108 | 94 | 112 | 96 | 81 | 90 | 132 | 71 |  | 89 | 119 | 93
NC(=O)c1ccc2[nH]c(-c3ccc(Oc4ccc(Cl)cc4)cc3)nc2c1 | 126 | 127 | 85 | 70 | 91 | 111 | 91 | 83 | 91 | 66 | 91 | 94 | 94 | 103 | 93 | 96 | 89 | 34 | 113 | 127
Oc1c2ccccc2c2c3c(cccc13)N=N2 | 69 | 103 | 38 | 6 | 75 | 50 | 13 | 0 | 86 | 50 | 82 | 13 | 58 | 6 | 29 | 3 | 13 | 4 | 115 | 116
c1ccc(-c2n[nH]c3c2oc2ccccc23)cc1 |  |  | 69 | 44 |  |  | 43 | 7 | 73 | 34 | 76 | 89 | 87 | 67 | 66 | 64 | 69 | 39 | 92 | 116
